Consider 95 molecules from PubChem BioAssay AID430 (Sanford-Burnham Center for Chemical Genomics, 2006).

Each structure is given as a SMILES string. Among all 63,000 compounds or so, about 1,100 (1.7%) were called active. No stated cut-off is given here; in the data, active means cytotoxicity above about 50%; inactive means the rest. For the sample, actives were picked, then their nearest neighbours and some compounds at random. Potency and affinity values are given separately.

This assay in a line: cytotoxicity in HPDE-C7 cells, cell-based, fluorescence, HTS (AID 430).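 Further: cells exposed to compound for 48 hours before viability readout; 0% = vehicle and 100% = reference cytotoxic drug.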 To be noted: HPDE-C7 pancreatic duct cells viability, at 10 µM, active compounds read high.
Turning to `O=C(NCCCN1CCOCC1)c1c(F)cccc1F`, the cytotoxicity was 18.7% (inactive).
As for `N=c1c2c(n(Cc3ccc(F)cc3)c3c1CCC3)CCC2`, the cytotoxicity was 29.3% (inactive).
With `CC(C)c1nc2oc3c(NCC4CCCO4)ncnc3c2c2c1COC(C)(C)C2` (stereo not given), the cytotoxicity is -14.6% (inactive).
In the case of `CCSc1nc2c(c(=O)[nH]c(=O)n2C)n1CC(O)COc1ccccc1C` (stereo not given), the cytotoxicity was -1.3% (inactive).
Take `Cc1nn(Cc2ccc(Cl)c(Cl)c2)c(C)c1NC(=O)c1cc(-c2ccc3c(c2)OCO3)on1`: the cytotoxicity is 54.7% (active).
The figure for `CCNc1sc(C(=O)c2cccs2)c(N)c1C#N` is -12.7% (inactive); for `COc1ccc(CN(CCCN2CCOCC2)S(=O)(=O)N(C)C)cc1OC` it is -7.2% (inactive).
Turning to `O=C1CC(c2ccco2)CC(O)=C1C=Nc1cc(Cl)ccc1O` (stereo not given), the cytotoxicity is 55.5% (active).
As for `COc1cccc(C(=O)Nc2cccc(-c3nnc(-c4ccccc4)o3)c2)c1`, the cytotoxicity was 3.9% (inactive).
Consider `Cc1ccc(S(=O)(=O)N(C)CC(=O)N2CCN(c3ccccn3)CC2)cc1`, for which the cytotoxicity is 6.4% (inactive).
As to `COc1ccc(-c2nnnn2-c2ccccc2OC)cc1`, the cytotoxicity was 46.6% (inactive).
Take `O=C(NCc1ccccn1)c1ccc(COc2ccc(Cl)cc2)o1`: the cytotoxicity is 4.2% (inactive).
For `Oc1c(CN2CCN(c3ccccn3)CC2)cc(Cl)c2cccnc12`, the cytotoxicity was 27.5% (inactive).
For `O=C(CSc1nnc(Cc2cc(=O)[nH]c(=O)[nH]2)n1-c1ccccc1)N1CCCC1`, the cytotoxicity is -9.2% (inactive).
As for `C(=C\c1ccccc1)/CSc1nnc(-c2cnccn2)n1Cc1ccco1`, the cytotoxicity is -10.9% (inactive).
As for `CN(c1ccccc1)S(=O)(=O)c1ccc(C(=O)Nc2nnc(-c3ccc(F)cc3)o2)cc1`, the cytotoxicity is 58.9% (active).
The figure for `c1ccc(-n2nnnc2Oc2cccc3cccnc23)cc1` is 19.3% (inactive); for `COc1ccccc1NC(=O)N(Cc1ccco1)Cc1cc2c(C)ccc(C)c2[nH]c1=O` it is 22.4% (inactive); for `COc1ccc(NC(=O)c2cccc(-n3cnnn3)c2)cc1` it is -1.7% (inactive).
Take `CCN1C(=O)C2(C(C#N)=C(N)Oc3c2c(C)nn3-c2ccccc2)c2ccccc21` (stereo not given): the cytotoxicity is -16% (inactive).
On to `COC(=O)c1nc2nc(C)cc(C(F)(F)F)n2n1`, for which the cytotoxicity is -8.4% (inactive).
Take `CCSC1=C(C#N)C2(CCCCC2)C(C#N)=C(N)N1`: the cytotoxicity is -4.6% (inactive).
Turning to `NC(=O)CSc1nc2ccccc2n1-c1ccccc1`, the cytotoxicity was -1.9% (inactive).
`CCOc1ccccc1N1CC(O)=C(c2nc3ccccc3s2)C1=N`: the cytotoxicity is 65.2% (active).
For `COc1cccc(C=NCCNC(=O)c2nonc2N)c1O`, the cytotoxicity is 9.3% (inactive).
For `COc1ccc(C2(O)CCN(Cc3nnnn3Cc3ccc(C)cc3)CC2)cc1`, the cytotoxicity is -4.4% (inactive).
Under `c1ccc(-c2noc(CN3CCN(c4ccccc4)CC3)n2)cc1` stands -1.5% (inactive); under `O=C(c1ccco1)N1CCN(C(=O)c2cnn3c2NC(c2cccs2)CC3C(F)(F)F)CC1` (stereo not given), -5% (inactive); under `O=C(CN1CCN(CCOCCO)CC1)N1c2ccccc2Sc2ccc(Cl)cc21`, -24.7% (inactive).
For the molecule `C=CCn1c(SCC(=O)NC(=O)NCc2ccco2)nc2sc(C)c(C)c2c1=O`, the cytotoxicity is -0.5% (inactive).
As for `COC(=O)Cn1c2ccccc2c2nc(C)sc21`, the cytotoxicity is 2.7% (inactive).
With `O=C(Nc1ccccc1)N(Cc1cccs1)C1CCCC1`, the cytotoxicity was -7.6% (inactive).
In the case of `COC(=O)Cc1cc(=O)n2[nH]c(C)nc2n1`, the cytotoxicity was -15.9% (inactive).
Take `COc1cc2nc(SCC(=O)NCc3ccco3)n(Cc3ccc(Cl)cc3)c(=O)c2cc1OC`: the cytotoxicity is 50.9% (active).
With `Cc1cc(NS(=O)(=O)c2ccc(NC(=O)c3ccoc3C)cc2)nc(C)n1`, the cytotoxicity is 2.9% (inactive).
Consider `COc1cc(C)c(Br)cc1S(=O)(=O)N1CCOCC1`, for which the cytotoxicity is -9.6% (inactive).
Under `O=C(c1cccs1)N1CCC(c2ccccc2)C1` (stereo not given) stands 5.4% (inactive).
The figure for `O=C(NCc1ccco1)C(c1ccncc1)N(CCC1=CCCCC1)C(=O)Cn1nnc2ccccc21` (stereo not given) is 1.6% (inactive).
As for `COc1ccc(NC(=O)C2CC(=O)NC(Nc3cccc(C)c3)=N2)cc1` (stereo not given), the cytotoxicity was 5.9% (inactive).
Consider `CCOc1ccccc1C1CC(=O)Nc2cc(OC)c(OC)c(OC)c21` (stereo not given), for which the cytotoxicity is -16.2% (inactive).
The figure for `O=C(OCc1cc(-c2ccccc2)no1)c1ccc2ccccc2n1` is -17.4% (inactive).
Under `Nc1c(C(=O)NCCN2CCOCC2)c2nc3ccccc3nc2n1-c1ccc2c(c1)OCO2` stands 1% (inactive); under `CCOC(=O)N1CCN(C(=O)C2CCC(C(=O)N3CCN(C(=O)OCC)CC3)CC2)CC1` (stereo not given), -3.2% (inactive).
Under `CCCCCOC(=O)c1[nH]c2c(c1C)C(=O)CC(c1ccco1)C2` (stereo not given) stands 68.9% (active).
Take `COc1cccc2c1C(=O)c1c(O)c3c(c(O)c1C2=O)C[C@@](O)(C(C)=O)C[C@@H]3O[C@H]1C[C@H](N)[C@H](O)[C@H](C)O1`: the cytotoxicity is 108% (active).
Regarding `COc1ccccc1CN1C(=O)[C@@H]2C(CCC(N)=O)NC3(C(=O)Nc4c3ccc(Cl)c4C)[C@@H]2C1=O` (stereo not given in full), the cytotoxicity was -5.3% (inactive).
As for `CCOC(=O)c1c(CN2CCN(CCO)CC2)n(C)c2cc(Br)c(OC)cc12`, the cytotoxicity is 77% (active).
On to `CCOC(=O)CC(=O)CSc1[nH]c(=O)cc(C)c1C#N`, for which the cytotoxicity is -1.4% (inactive).
`CCCCNS(=O)(=O)c1ccc2nc(SCC(=O)Nc3sccc3C#N)[nH]c2c1`: the cytotoxicity is 88.6% (active).
`CCOc1cc(C(=O)N2CCc3cc(OC)c(OC)cc3C2)ccc1OC(F)F`: the cytotoxicity is 82.5% (active).
The figure for `Cc1c(NC(=O)c2ccc(Br)o2)c(=O)n(-c2ccccc2)n1C` is -3.4% (inactive).
Turning to `O=C1CCC(=O)N1OCCOc1ccc2c(c1)CCC2`, the cytotoxicity is -1.4% (inactive).
For the molecule `CCc1cccc(NC(=O)Cn2cccc2)c1`, the cytotoxicity was 2.1% (inactive).
As to `O=C(COC(=O)C1c2ccccc2Oc2ccccc21)NC1CCS(=O)(=O)C1` (stereo not given), the cytotoxicity is -3.2% (inactive).
Regarding `Cc1cc(C)n(-c2ccc(C(=O)NC(C)C)cc2)n1`, the cytotoxicity was -1% (inactive).
In the case of `Cn1c(CSc2ccccc2)c(C#N)c2ccccc21`, the cytotoxicity was -6.2% (inactive).
As for `CC(=O)N1CCN=C1SCc1ccc(Br)cc1`, the cytotoxicity was 1.6% (inactive).
Under `CCOC(=O)c1cnn(-c2ncnc3c2oc2ccccc23)c1N` stands -2.5% (inactive); under `COc1ccc(S(=O)(=O)N2CC(C)N(S(=O)(=O)c3ccc(OC)cc3)CC2C)cc1` (stereo not given), -4.1% (inactive); under `CCOC(=O)CSC1=C(C#N)C(c2ccc(C)o2)CC(=O)N1` (stereo not given), 68.5% (active).
Under `CSc1nc(N)nc(SCC(=O)c2ccccc2)c1C#N` stands 13.7% (inactive).
As to `CCN(c1ccccc1)c1cc(C)nc2nc(C)nn12`, the cytotoxicity is -20.9% (inactive).
Regarding `COc1ccc(Cc2nc(-c3ccccc3)no2)cc1`, the cytotoxicity was -1.1% (inactive).
Under `CC1CCN(C(=O)CSc2nc(N)c3c4c(sc3n2)CN(C)CC4)CC1` stands 5.8% (inactive); under `CCOc1ccc2nc(NCCNC(=O)C3CC3)c(C)cc2c1`, -13.7% (inactive).
As to `CNC(=O)NC(=O)CSc1cccc(C(F)(F)F)c1`, the cytotoxicity is -6.3% (inactive).
Consider `COc1ccc(Nc2cc(C)nc(-n3nc(C)cc3C)n2)cc1`, for which the cytotoxicity was 66.9% (active).
With `CCOc1cc(Br)c(C(=O)O)cc1OCC`, the cytotoxicity is -2.5% (inactive).
`CC1CC(C)CN(c2oc(-c3ccccc3Cl)nc2C#N)C1` (stereo not given): the cytotoxicity is 2.5% (inactive).
On to `Cc1cccc(N2CCN(C(=O)c3ccc(N4CCCC4=O)cc3)CC2C)c1` (stereo not given), for which the cytotoxicity was -1.7% (inactive).
The figure for `O=C(Nc1nc(-c2cccs2)cs1)c1ccc(S(=O)(=O)N2CCCCC2)cc1` is -6.2% (inactive); for `c1ccc(Cn2nnc3c(N4CCN(Cc5ccc6c(c5)OCO6)CC4)ncnc32)cc1` it is 11.9% (inactive); for `CCOC(=O)c1cnn2c(C)cc(-c3ccc(F)cc3)nc12` it is -7.6% (inactive).
With `CS(=O)(=O)Nc1ccccc1C(=O)Nc1cccc(Cl)c1`, the cytotoxicity is 5.3% (inactive).
Take `O=S(=O)(NCc1ccco1)c1cccc2cccnc12`: the cytotoxicity was 15.9% (inactive).
Turning to `CC(OC(=O)C1CCCO1)C(=O)NC1CCCC1` (stereo not given), the cytotoxicity is 5.3% (inactive).
Take `Cc1ccc2[nH]c3c(c2c1)CCc1cn[nH]c1-3`: the cytotoxicity is 43.6% (inactive).
For the molecule `CCC(c1nnnn1CCc1ccccc1)N(Cc1ccco1)Cc1cc2cc(C)cc(C)c2[nH]c1=O` (stereo not given), the cytotoxicity was 10.7% (inactive).
Take `Cc1ccc(NC(=O)Cn2c(=O)n(Cc3ccco3)c(=N)c3c4c(sc32)COC(C)(C)C4)cc1`: the cytotoxicity is 24.6% (inactive).
Consider `N#CC1=C(N)NC(SCc2ccccc2)=C(C#N)C12CCCCC2`, for which the cytotoxicity was 72.2% (active).
As for `COc1ccc(NC(=O)C2CCCN2S(=O)(=O)c2cccc3cccnc23)c(OC)c1` (stereo not given), the cytotoxicity was 5.8% (inactive).
In the case of `COc1nc(-c2ccccc2)cc(C(F)(F)F)n1`, the cytotoxicity is -11.8% (inactive).
As to `Cc1ccccc1Cn1cc(NC(=O)c2noc3c2CC(C(C)(C)C)CC3)cn1` (stereo not given), the cytotoxicity is 25.7% (inactive).
As for `CC(=O)/C=C(/C)NC(Cc1c[nH]c2ccccc12)C(=O)O` (stereo not given), the cytotoxicity is 2.1% (inactive).
Regarding `Cc1cc(C)cc(OCc2nnc(SCC(=O)c3ccc(Br)cc3)o2)c1`, the cytotoxicity is -22.5% (inactive).
For `CCOc1ccc(-n2cc(C(=O)N3CCN(C)CC3)c3cc(OC)c(OC)cc3c2=O)cc1`, the cytotoxicity is -7.2% (inactive).
Turning to `C(=N\n1cnnc1)/c1cn(-c2cccs2)nc1-c1ccccc1`, the cytotoxicity is -5.7% (inactive).
Consider `CCCCc1ccc(CC(=O)O)cc1`, for which the cytotoxicity is -6.3% (inactive).
For `COc1ccc(C(C#N)N2CCCCC2)cc1OC` (stereo not given), the cytotoxicity was -1.7% (inactive).
For `COc1cccc(-c2cc(C(F)(F)F)nc(N3CCCCC3)n2)c1`, the cytotoxicity is -12.8% (inactive).
Take `COc1ccc(-c2cc(C(F)(F)F)nc(NC3CCCC3)n2)cc1OC`: the cytotoxicity was 24.7% (inactive).
Turning to `CC(=O)c1cnc2cc(-c3ccccc3)nn2c1C`, the cytotoxicity was -20.8% (inactive).
Consider `CN(C)CCOc1nc(-c2ccccc2)nc2c1oc1ccccc12`, for which the cytotoxicity is 56.4% (active).
Regarding `O=C1OCCC1N1C(=O)c2ccccc2S1(=O)=O` (stereo not given), the cytotoxicity is -4.1% (inactive).
As to `Cc1c(C)n(CC(O)CN2CCOCC2)c2ccccc12` (stereo not given), the cytotoxicity is -0.4% (inactive).
